Results: publication PMC10726135, “HNF4α isoforms regulate the circadian balance between carbohydrate and lipid metabolism in the liver”
Whole data set: some 18,000 sequences, median “log2 normalized intensity” near 0.39, cut for the highest 2% near 6.6. The entries come from a sample that favours the highest values as a whole.

What follows are sequences tested against T1, HNF4alpha2 (COS-7 nuclear extract) (Homo sapiens, UniProt P41235 1-474) (assay: protein-binding microarray; COS-7 nuclear extract on double-stranded Agilent 4x180k PBM; binding buffer, salt, pH and temperature not given in the material; high values mean tight binding). Settings: chain copies: 2; label: 3' end of strand 1 on the slide; dsDNA, one strand shown.
T1 sequence: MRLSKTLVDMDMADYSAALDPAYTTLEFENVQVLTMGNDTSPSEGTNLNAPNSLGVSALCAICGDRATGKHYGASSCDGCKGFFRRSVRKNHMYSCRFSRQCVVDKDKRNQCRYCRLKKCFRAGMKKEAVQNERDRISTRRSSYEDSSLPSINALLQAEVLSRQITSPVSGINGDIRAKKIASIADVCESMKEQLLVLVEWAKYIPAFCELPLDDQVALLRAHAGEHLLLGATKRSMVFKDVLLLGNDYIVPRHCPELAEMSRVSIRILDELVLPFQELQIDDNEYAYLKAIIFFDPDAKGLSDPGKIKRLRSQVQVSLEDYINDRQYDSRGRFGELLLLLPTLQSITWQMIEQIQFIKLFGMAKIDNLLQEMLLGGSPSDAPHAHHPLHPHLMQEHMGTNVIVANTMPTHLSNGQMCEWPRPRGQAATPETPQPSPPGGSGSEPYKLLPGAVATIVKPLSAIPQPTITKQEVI
Outline: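 Binding signal is the background-corrected, normalized gProcessedSignal calculated by Agilent software. It was measured by applying nuclear extracts of COS-7 cells transiently transfected with a human HNF4α isoform expression vector to a custom Agilent SurePrint G3 4x180k array of ~44,000 double-stranded ~60-nt test sequences in quadruplicate, then imaging bound HNF4α on an Agilent G2565CA scanner at 2-µm resolution.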

Sequence | binding signal [log2 normalized intensity]
ATGACTCCAAAGTTCAAACTCTGAAAGCACGCCTAGGGAGATTAGAGTATCGGTCGA | 2.34
CAGAGAGAAGCCACTGCGACCTTTGCCCTCGCCTAGGGAGATTAGAGTATCGGTCGA | 9.89
ATTGTGATTCCTGTGATACCTTCTTTGCCTGCCTAGGGAGATTAGAGTATCGGTCGA | 1.13
ATGACCTTTGAGCAATAGGAAATGGGAGGGGCCTAGGGAGATTAGAGTATCGGTCGA | 2.34
CTATCTCAGATAGCTTTAGCCGGACTTTGTGCCTAGGGAGATTAGAGTATCGGTCGA | 5.18
ACTGTAACCTTTGCCCCCCTGGGCTCAAGCGCCTAGGGAGATTAGAGTATCGGTCGA | 5.81
ATGACCTTTACCCCCATTTGGTAATGGGCCGCCTAGGGAGATTAGAGTATCGGTCGA | 4.83
GTAAACTCCCTTTGATGCGGTCAGAGTTCAGCCTAGGGAGATTAGAGTATCGGTCGA | 3.08
CTACAGGGTATGAATTTAACCTTTGCTCTCGCCTAGGGAGATTAGAGTATCGGTCGA | 6.87
CCCCGCCTTGGCCTCCCGGAGAGGCCCCGCGCCTAGGGAGATTAGAGTATCGGTCGA | 2.49
ACTCCACATATTGTAGATAATACTGTGTCAGCCTAGGGAGATTAGAGTATCGGTCGA | 0.275
GACCTTTGAACACCACAAGTTTGAACTGCAGCCTAGGGAGATTAGAGTATCGGTCGA | 5.05
CGGGAGGCAAGATAAGGGTAATCACCCCCAGCCTAGGGAGATTAGAGTATCGGTCGA | 2.34
ATGTGGGGCGTGTGTTAGACTTTGGACCTGGCCTAGGGAGATTAGAGTATCGGTCGA | 8.86
CCCTTTGCACATGCCCCTCCCAGGGACACAGCCTAGGGAGATTAGAGTATCGGTCGA | 3.12
GGCAGGGCCAGATAAAGCAGGTTGTACCTTGCCTAGGGAGATTAGAGTATCGGTCGA | 2.4
TTAAGATTTGACCCTTGGCCAGGTGCAGTGGCCTAGGGAGATTAGAGTATCGGTCGA | 4.65
TTCTGTTCAATGGTGCTTTTGATATTGTTGGCCTAGGGAGATTAGAGTATCGGTCGA | 2.06
TGCAAGTTACCTTGGGGTCAAAGTACATCCGCCTAGGGAGATTAGAGTATCGGTCGA | 8.65

Sequence | binding signal [log2 normalized intensity]
CAAACAGCTTAGGGTTCAAACTCCAGCTCTGCCTAGGGAGATTAGAGTATCGGTCGA | 3.29
AGAAGCTTGGTATGTCTGATGAATAGAAAGGCCTAGGGAGATTAGAGTATCGGTCGA | 0.62
CTGTCGTCCCAGGGCAAAGGTCACCAGCTAGCCTAGGGAGATTAGAGTATCGGTCGA | 6.66
GTGACCTTTGACCTCTGGCCTTTGCAGTTAGCCTAGGGAGATTAGAGTATCGGTCGA | 8.21
TCTACACTGCTTACCCTGCAGTGTGACCTTGCCTAGGGAGATTAGAGTATCGGTCGA | 4.19
CCAGATGATCTTTACCCTGGAATGCTGTTAGCCTAGGGAGATTAGAGTATCGGTCGA | 1.33
CGCATTTCTGCTTCTTCTCATTCTTGGAATGCCTAGGGAGATTAGAGTATCGGTCGA | 1.39
TCTCAAAAGTTTTTCCCTTCTGTTAGAATGGCCTAGGGAGATTAGAGTATCGGTCGA | -0.592
TCAGGCCATTTCACCTTTGCCCTGTCAGTCGCCTAGGGAGATTAGAGTATCGGTCGA | 5.88
TGCAGTATGCCCCCCCACCCCACACACACAGCCTAGGGAGATTAGAGTATCGGTCGA | 6.7
CTTTGGACTTGAATTATCCTTATGGTCTCTGCCTAGGGAGATTAGAGTATCGGTCGA | 0.855
TTAATAGAAGAAAGCCCTTTTTGGAATGTGGCCTAGGGAGATTAGAGTATCGGTCGA | 0.655
TTTGGAATTTGACCTCATTTGCTCCCAGTGGCCTAGGGAGATTAGAGTATCGGTCGA | 3.85
ACTTCTGTCTCCAGAAATCAACCTTTGATCGCCTAGGGAGATTAGAGTATCGGTCGA | 7.84
GGTGCTGATGTTAACACAAGTTATTACCGTGCCTAGGGAGATTAGAGTATCGGTCGA | 1.03
GGATCCCATTCATGTGGGTCAACAGACAAAGCCTAGGGAGATTAGAGTATCGGTCGA | 0.575
TCAGAGATCAAGATACAGGTCAGACCCTGGGCCTAGGGAGATTAGAGTATCGGTCGA | 0.993
TGTCATCTAGACCTGGACTTGAAGCCAGACGCCTAGGGAGATTAGAGTATCGGTCGA | -0.168
TGGACTTTGAACCTCTCTTCTTTTTCGTCTGCCTAGGGAGATTAGAGTATCGGTCGA | 6.71

Sequence | binding signal [log2 normalized intensity]
GGCCCAGAGCACAACCTTTGGCCGTGCATGGCCTAGGGAGATTAGAGTATCGGTCGA | 2.45
GGCCAGATAAAGCAGGTTGTACCTTGACCCGCCTAGGGAGATTAGAGTATCGGTCGA | 8.92
TGGACATTGGCCCTTTGACCTTTAATCAAGGCCTAGGGAGATTAGAGTATCGGTCGA | 6.47
GTGAGGTCACAGTATTCATTCCCCTAGTATGCCTAGGGAGATTAGAGTATCGGTCGA | 2.55
CCACTCTCATGGTCAATATTTTCTTTGTGCGCCTAGGGAGATTAGAGTATCGGTCGA | 1.63
TTGTAGCCTCATTTCACCTTTGGTCTTTGGGCCTAGGGAGATTAGAGTATCGGTCGA | 4.78
CCCAAGATGGATTGGGTCCACACATTCCTAGCCTAGGGAGATTAGAGTATCGGTCGA | -0.811
ATGTACATGGACTTTGAACCAAGATATGCTGCCTAGGGAGATTAGAGTATCGGTCGA | 6.75
AAAAAACCCTAGAGATGTACACAGTTCAAAGCCTAGGGAGATTAGAGTATCGGTCGA | -0.874
AAAGCCTAGGCTCCAGGGCACTGCCCTTTGGCCTAGGGAGATTAGAGTATCGGTCGA | 3
CAACTGACATCTGGAAATGTTTGTAGGGACGCCTAGGGAGATTAGAGTATCGGTCGA | 0.308
GTTAGGAAACACTCTGTTTGTAAAGTCTACGCCTAGGGAGATTAGAGTATCGGTCGA | 0.577
GCCAATTCAGCAAACAAAGGCACTTCTCTCGCCTAGGGAGATTAGAGTATCGGTCGA | -0.96
TAACTATGGTCACGCGGCCAAAATGTTCAGGCCTAGGGAGATTAGAGTATCGGTCGA | 0.22
CCTTGCTATGGAGTGGACTTTGGCTTATGCGCCTAGGGAGATTAGAGTATCGGTCGA | 6.18
AAGCTTCACAAAGGGCTGAGGTTAAAGTCCGCCTAGGGAGATTAGAGTATCGGTCGA | 6.22
GGGGCCCCATCGACCTTTGCTCCCGACTCTGCCTAGGGAGATTAGAGTATCGGTCGA | 8.11
CGTCCGTCACCCCTTTCTTTGATTAGGAAAGCCTAGGGAGATTAGAGTATCGGTCGA | 1.54
